The text below walks through data of PubChem BioAssay AID1851 (National Center for Advancing Translational Sciences (NCATS), 2009).

What is called AC50 is the concentration giving half of the maximal activity seen.

Structures are written as SMILES. Values joined by “and” are separate entries in the source; they are usually repeats but may differ in a detail not shown here. Equal entries are not always repeated. Among all 16,000 compounds or so, about 4,000 (25%) were called active. Inconclusive results (about 26%) are left out. Calls come from the whole dose curve; as a rule, active = well fitted curve in the direction sought with a large enough effect; inconclusive = small, poorly fitted or top-dose-only effect, or effect the other way; inactive = no such curve, though single readings can be large or run the other way. The list is a sample of the results. Some compounds were tested as several samples or in several runs, with calls that do not always agree. Square brackets hold non-standard residues; d marks the D form. Peptide text beside a SMILES is read from it.
% is set by controls: 0 for no effect and ±100 for the full control effect.

The target of the assay is Cytochrome P450 2C9 (Homo sapiens) (UniProt P11712). The assay can be described thus: Cytochrome panel assay with activity outcomes. To be noted: recombinant CYP, pro-luciferin dealkylation, luminescence, p450-cyp2c9; series mostly up to 57.1 µM.
Sequence of Cytochrome P450 2C9 (Homo sapiens) (P11712 whole entry, looked up): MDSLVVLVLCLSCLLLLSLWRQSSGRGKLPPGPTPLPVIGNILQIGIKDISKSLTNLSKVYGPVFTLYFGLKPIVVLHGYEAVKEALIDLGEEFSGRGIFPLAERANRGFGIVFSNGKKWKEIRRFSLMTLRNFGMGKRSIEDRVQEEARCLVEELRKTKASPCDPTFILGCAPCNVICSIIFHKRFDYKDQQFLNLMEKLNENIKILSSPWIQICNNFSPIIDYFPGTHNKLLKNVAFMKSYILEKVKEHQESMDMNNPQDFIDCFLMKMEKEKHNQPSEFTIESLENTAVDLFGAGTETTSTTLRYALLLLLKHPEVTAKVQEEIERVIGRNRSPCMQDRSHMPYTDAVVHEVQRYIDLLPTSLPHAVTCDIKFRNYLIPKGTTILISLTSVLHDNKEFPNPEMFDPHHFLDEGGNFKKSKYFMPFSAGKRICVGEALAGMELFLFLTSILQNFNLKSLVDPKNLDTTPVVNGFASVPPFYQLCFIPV
For the compound `CCN1CCCC1CNC(=O)CSCc1nc(-c2ccccc2C)oc1C` (stereo unspecified), the AC50 result is “inactive”.

In the case of `COc1cccc(N(C(=O)Cn2nnc(-c3ccc(C)cc3)n2)C(C(=O)NC(C)(C)C)c2c[nH]c3ccccc23)c1` (stereo unspecified), the concentration at half-maximal activity (AC50) is 5.01 µM (active).

In the case of `CCN1C(=O)[C@H]2[C@H]3[C@H](O)[C@H](O)C/C(=N/OC[C@@H](O)[C@H]4O[C@H]5OC(C)(C)O[C@H]5[C@@H]4O)[C@@H]3CC[C@@H]2C1=O`, the activity, negative = inhibition was 11.9% [at 11.4 µM] (inactive).

Regarding `O=C(c1ccncc1)N1CCC2(CCCN(C(c3ccccc3)c3ccccc3)C2)CC1`, the AC50 is 5.01 µM (active).

Regarding `Cc1ccc(S(=O)(=O)N[C@H]2COC(=O)[C@@H](Cc3ccccc3)NC(=O)[C@@H](C)COC(=O)C/C=C\[C@@H]2C)cc1`, the activity, negative = inhibition was 7.81% [at 11.4 µM] (inactive) and -8.92% [at 11.4 µM] (inactive).

For `O=c1c2ccccc2nc(SCc2ccccc2Cl)n1Cc1ccccc1`, the AC50 was 1.26 µM (active).

As for `O=c1c2ccccc2ncn1CCCSc1ccccc1`, the AC50 is 14.1 µM (active).

As for `O=c1c(-c2ccc(F)cc2)nc2cnc(N3CCNCC3)nc2n1C1CC1`, the half-maximal activity concentration (AC50) was 1 µM (active).

`Clc1cccc(Nc2nnc(-c3ccccc3)c3ccccc23)c1`: the AC50 was 3.98 µM (active).

Regarding `COc1ccc(NC(=O)C(c2ccc(OC)cc2)N(C)C(=O)CNC(C)=O)cc1` (stereo unspecified), the AC50 result is “inactive”.

With `O=C(CSc1ccc(Cl)cc1)Nc1ccc(N2CCN(C(=O)c3ccc(Cl)cc3)CC2)cc1`, the AC50 was 5.01 µM (active).

For `CN1CCN(c2ncc3nc(-c4ccc(Cl)cc4)c(=O)n(C4CC4)c3n2)CC1`, the AC50 entry was “inactive”.

With `CCNc1ncc2nc(C)c(=O)n(Cc3cccc(OC)c3)c2n1`, the AC50 is 15.8 µM (active).

In the case of `Cc1ccc(C(C(=O)NC2CCCCC2)N2CCN(C(=O)c3ccco3)CC2)cc1` (stereo unspecified), the AC50 result was “inactive”.

In the case of `NC(N)=NN=Cc1c(Cl)cccc1Cl`, the AC50 result is “inactive”.

As to `COc1ccc(CNc2ccnc(-c3ccc4c(c3)OCO4)n2)c(OC)c1`, the activity, negative = inhibition is -25.6% [at 2.29 µM] (inactive).

Turning to `CCN1CCN(c2nc(-c3ccccn3)nc3ccccc23)CC1`, the AC50 result is “inactive”.

In the case of `CSc1nc2c(c(C(F)(F)F)n1)CC(C)CC2` (stereo unspecified), the AC50 result is “inactive”.

`CCC(=O)NC(NCC1CCCO1)C(Cl)(Cl)Cl` (stereo unspecified): the AC50 entry was “inactive”.

Take `CN(Cc1ccco1)c1ccnc(-c2cccnc2)n1`: the activity, negative = inhibition is 16.4% [at 2.29 µM] (inactive).

On to `COc1cc2c(CCNC(C)=O)c[nH]c2cc1O`, for which the AC50 entry was “inactive”.

Turning to `O=C(O)c1cc2ccccc2c(Cc2cc3ccccc3c(C(=O)O)c2O)c1O` (tested in a mixture with another compound), the AC50 result is “inactive”.

As to `COc1ccc(C2/C(=C(/O)c3ccc(Cl)cc3)C(=O)C(=O)N2CCN2CCOCC2)c(OC)c1` (stereo unspecified), the AC50 result was “inactive”.

With `CS(=O)(=O)c1ccc([C@H](O)[C@H](CO)NC(=O)C(Cl)Cl)cc1`, the activity, negative = inhibition was 12.9% [at 25.6 µM] (inactive).

For the compound `O=C(Nc1cc(C(=O)Nc2ccc(S(=O)(=O)O)cc2S(=O)(=O)O)cc(C(=O)Nc2ccc(S(=O)(=O)O)cc2S(=O)(=O)O)c1)Nc1cc(C(=O)Nc2ccc(S(=O)(=O)O)cc2S(=O)(=O)O)cc(C(=O)Nc2ccc(S(=O)(=O)O)cc2S(=O)(=O)O)c1`, the AC50 result was “inactive and 7.94 µM (active)”.

As to `COc1cccc(C2=NOC(C(=O)NCc3ccccc3)C2)c1` (stereo unspecified), the AC50 result is “inactive”.

In the case of `C=CCn1c(SCc2ccc3c(c2)OCO3)nc2scc(-c3ccco3)c2c1=O`, the AC50 result was “inactive”.

In the case of `CC(C)Cn1cnc2c(Sc3c([N+](=O)[O-])ncn3C)nc(N)nc21`, the activity, negative = inhibition is 29.4% [at 11.4 µM] (inactive).

As to `Cc1cccc2c1OCC/C2=N\NC(=O)COc1ccccc1`, the half-maximal activity concentration (AC50) is 15.8 µM (active).

As to `CCS(=O)(=O)NCCc1cc2ccc(C)cc2[nH]c1=O`, the AC50 entry was “inactive”.

Turning to `Cc1ccc(NC(=O)NCCCc2ccccc2)cc1`, the concentration at half-maximal activity (AC50) is 11.2 µM (active).

As to `Cc1cc(OCc2nc(N)nc(N)c2-c2ccc(Cl)c(Cl)c2)ccc1[N+](=O)[O-]`, the half-maximal activity concentration (AC50) was 1.58 µM (active).

`CCOC(=O)c1[nH]c(C(=O)O)c(CCN(CC)CC)c1C`: the AC50 result is “inactive”.

As to `Cn1cc(C(=O)N/N=C/C(Br)=C\c2ccccc2)ccc1=O`, the AC50 result was “inactive”.

For `O=C1[C@@H]2[C@H]3[C@H](O)[C@H](O)C/C(=N/OCc4ccccc4)[C@@H]3CC[C@H]2C(=O)N1c1ccc(F)cc1F`, the activity, negative = inhibition was 12.2% [at 11.4 µM] (inactive).

For `O=c1c(-c2ccc(F)cc2)nc2cnc(N3CCOCC3)nc2n1C1CC1`, the AC50 result is “inactive”.

`COc1cccc(OC)c1C(=O)Nc1cc(C)on1`: the AC50 entry is “inactive”.

Regarding `C[C@@]1(C(NC(=O)Cc2ccccc2)c2ccc(-c3ccccc3)cc2)C[C@H]1C1CCCCC1` (stereo partly specified), the AC50 result is “inactive”.

On to `O=C(c1ccc(COc2ccc(F)cc2)o1)n1cccn1`, for which the concentration at half-maximal activity (AC50) is 17.8 µM (active).

Turning to `CCOc1ccc(-n2c(C)nc3cc(C(=O)NCc4ccco4)ccc32)cc1`, the AC50 was 17.8 µM (active).

As for `Cc1cc(C)c(S(C)(=O)=O)c(Oc2ccc(C(C)(C)C)cc2)n1`, the concentration at half-maximal activity (AC50) is 7.08 µM (active).

As to `Cc1ccc(C)c(C(=O)CN2C(=O)c3ccccc3S2(=O)=O)c1`, the AC50 entry was “inactive”.

As for `Cc1cc(C)n(-c2ccc(F)cc2)c(=O)c1C(=O)O`, the AC50 result was “inactive”.

As to `N[C@H](CO)C(=O)NCC(=O)O` (H-[dS]-Gly-OH), the activity, negative = inhibition is 7.87% [at 11.4 µM] (inactive).

As to `CCS(=O)(=O)N1CCC(C(=O)NCC2CCCO2)CC1` (stereo unspecified), the AC50 result was “inactive”.

As to `CCOc1ccc(NC(=O)c2ccc(OC)cc2)cc1`, the AC50 entry was “inactive”.

Take `COc1ccc(CC(=O)Nc2ccc(-c3noc(-c4cccc(OC)c4)n3)cc2)cc1`: the AC50 result is “inactive”.

For the compound `COc1ccc(C(=O)N2CCC3(CCCN(C(=O)Nc4cccc(F)c4)C3)CC2)cc1`, the AC50 entry is “inactive”.

Regarding `CCC(C)c1ccc(Nc2ncccc2C#N)cc1` (stereo unspecified), the concentration at half-maximal activity (AC50) was 17.8 µM (active).

Regarding `CCCCCCN1C=CC(=C/C=C(\C#N)C(=O)OCC)C=C1`, the AC50 is 2.24 µM (active).

Turning to `Cn1c(=O)c(-c2ccc(Cl)cc2)nc2cnc(Oc3cccc(Cl)c3)nc21`, the AC50 result is “inactive”.

Regarding `CN(C)Cc1ccccc1-c1cncnc1NCc1cccnc1`, the activity, negative = inhibition is 11.6% [at 2.29 µM] (inactive).

As for `COc1cccc(-c2nc(Nc3ccncc3)c3ccccc3n2)c1`, the activity, negative = inhibition is -24.2% [at 2.29 µM] (inactive).

Consider `CCN(CC)Cc1c(O)ccc2c(=O)c(Oc3ccccc3OC)coc12`, for which the AC50 is 7.94 µM (active).

For `Cc1n[nH]c(=S)n1/N=C/c1ccc(Br)o1`, the AC50 result is “inactive”.

For the compound `CCOC(=O)C1CCN(Cc2cnc(Oc3ccc(OC)cc3)s2)CC1`, the half-maximal activity concentration (AC50) is 10 µM (active).

For `CCOC(=O)C1CCN(C(=O)C2CCN(S(=O)(=O)N3CCCC3)CC2)CC1`, the AC50 entry is “inactive”.

As for `COc1cc(/C=C2/C(=N)N3OC(C)=CC3=NC2=O)ccc1OCCOc1ccc(C)cc1`, the AC50 entry is “inactive”.

For the compound `COC(=O)N1CCC2(CC1)CN(c1ccncc1)C2`, the AC50 entry was “inactive”.

As for `O=c1c(-c2cccs2)nc2cncnc2n1-c1ccccc1`, the AC50 is 10 µM (active).

In the case of `Cc1ccccc1C(=O)N1CCN(c2ccc([N+](=O)[O-])c(N3CCOCC3)c2)CC1`, the AC50 was 5.01 µM (active).

For `COCCn1c(=O)c(-c2ccccc2)nc2cnc(Oc3cccc(Cl)c3)nc21`, the half-maximal activity concentration (AC50) was 0.501 µM (active).

Take `O=c1c(-c2ccccc2)nc2cncnc2n1C1CC1`: the AC50 result is “inactive”.

`C[C@@H](C(=O)O)[C@H]1C[C@]1(C)[C@H](NC(=O)OCc1ccccc1)c1ccccc1`: the concentration at half-maximal activity (AC50) was 15.8 µM (active).

Consider `C[C@@H]1c2ccccc2CN1CC1=NCCN1`, for which the AC50 entry was “inactive”.

Take `c1cncc(CNCc2cccnc2)c1`: the activity, negative = inhibition was 16% [at 11.4 µM] (inactive).

Take `COc1ccc(N2C(=O)c3ccccc3NC2c2ccc(OC)c(CSc3ccccn3)c2)cc1` (stereo unspecified): the AC50 was 1.12 µM (active).

In the case of `O=C1c2ccccc2N[C@H](c2cc(Cl)cc(Cl)c2O)N1CCc1ccccn1`, the AC50 was 3.16 µM (active).

For `CCNc1ncc2nc(-c3ccccc3)c(=O)n(C3CC3)c2n1`, the AC50 result was “inactive”.

As for `COc1ccc(C(=O)Oc2cc(/C=N/NS(=O)(=O)c3ccc(C)cc3)ccc2OC)cc1`, the concentration at half-maximal activity (AC50) is 2.24 µM (active).

Regarding `N#C/C(=C\c1ccccc1)c1nc2ncccc2[nH]1`, the AC50 is 5.01 µM (active).

Consider `CCOC(=O)N1CCN(C(=O)c2ccc(NC(C)=O)cc2)CC1`, for which the AC50 result was “inactive”.

Regarding `c1cncc(-c2cccnc2)c1`, the AC50 entry was “inactive”.

As to `CCn1c(N)nc2ccccc21`, the AC50 entry was “inactive”.

Take `CCOC(=O)C(NC(C)=O)C(OC(C)=O)c1cccc(N(CCO)CCO)c1` (stereo unspecified): the AC50 entry was “inactive”.

Turning to `CCOC(=O)[C@@]12C[C@@H]1/C(=N/O)c1ccccc1O2`, the AC50 result was “inactive”.

Consider `O=c1c(-c2cccs2)nc2cnc(N3CCNCC3)nc2n1Cc1cccs1`, for which the AC50 was 12.6 µM (active).

As for `Nc1nc2c(ncn2COC(CO)CO)c(=O)[nH]1`, the AC50 result is “inactive”.

Regarding `CCCc1nnc(NC(=O)Cn2cnc3ccccc3c2=O)s1`, the concentration at half-maximal activity (AC50) was 17.8 µM (active).

In the case of `Cc1ccc(C(=O)/C=C/c2c[nH]c3ccccc23)cc1`, the concentration at half-maximal activity (AC50) is 2.82 µM (active).

For the compound `NC(N)=[N+]1CCc2ccccc2C1`, the AC50 result is “inactive”.

For `COc1ccc(-n2ccnc2SCC(=O)Nc2ccccc2)cc1`, the AC50 is 5.01 µM (active).

For the compound `O=C(Nc1ccc2ccccc2c1)[C@H]1C[C@@H]1[C@H](NP(=O)(c1ccccc1)c1ccccc1)c1ccccc1`, the concentration at half-maximal activity (AC50) is 3.16 µM (active).

`NC1=NC2(CCCCC2)N=C(Nc2ccc(F)cc2F)N1`: the AC50 result was “inactive”.

Regarding `Cc1ccccc1OCC(=O)OC1CCN(C)CC1`, the AC50 entry was “inactive”.

For `COC(=O)[C@@]1(Cc2ccc(F)cc2)[C@H]2c3cc(C(=O)N4CCCC4)n(Cc4ccccn4)c3C[C@H]2CN1C(=O)c1ccccc1`, the concentration at half-maximal activity (AC50) was 2 µM (active).

`COc1ccc(-c2nc3cnc(N4CCNCC4)nc3n(C)c2=O)cc1`: the AC50 result is “inactive”.

In the case of `O=C(O)c1cc(S(=O)(=O)N2CCCCC2)ccc1F`, the AC50 entry is “inactive”.

Turning to `Cc1cc(NCCO)c2ccccc2n1`, the AC50 result is “inactive”.

`Cc1ccc(OCC(=O)NNC(=O)c2cc3ccccc3o2)cc1`: the AC50 result is “inactive”.

In the case of `Cc1ccc(N(C(=O)Cn2nnc(-c3ccc(F)cc3)n2)C(CC(C)C)C(=O)NCC2CCCO2)cc1` (stereo unspecified), the AC50 is 3.98 µM (active).
